D3 antag: antagonists of human D3 dopamine receptor | P35462 | D3R cells, DiscoveRx beta-arrestin luminescence, antagonist mode; hits give low values | max response, negative = inhibition, % | 360,000 tested, 2.5% active | AID 652054; in the data active = max response below about -50%; inconclusive = no clear call, values can overlap the other calls
Target sequence (P35462 whole entry, looked up): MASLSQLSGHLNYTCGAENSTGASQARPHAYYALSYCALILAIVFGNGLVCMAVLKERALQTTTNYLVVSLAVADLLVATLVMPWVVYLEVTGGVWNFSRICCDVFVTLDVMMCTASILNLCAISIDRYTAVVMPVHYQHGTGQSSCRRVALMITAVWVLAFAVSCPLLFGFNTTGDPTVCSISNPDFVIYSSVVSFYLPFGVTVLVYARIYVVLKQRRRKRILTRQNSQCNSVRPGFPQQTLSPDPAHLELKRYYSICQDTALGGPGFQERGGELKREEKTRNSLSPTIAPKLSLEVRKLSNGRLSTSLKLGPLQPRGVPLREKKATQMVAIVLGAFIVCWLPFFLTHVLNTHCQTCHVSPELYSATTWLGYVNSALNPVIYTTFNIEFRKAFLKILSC
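Cells expressing the human receptor were seeded at 1500 cells/well, incubated overnight at 37 degrees C in 5% CO2, then exposed to library compounds with dopamine controls for 90 minutes at 37 degrees C before luminescent detection.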
D1 antagonist: blocks dopamine activation of the human D1 receptor; P21728; HEK293 TREx D1 cells, calcium flux, dopamine EC80; hits give low values; activity change, negative = inhibition, % at 10 µM; 360,000 tested, 3.2% active; in the data active = activity change below about -30%
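Tetracycline-induced HEK293 Trex D1 cells, force-coupled to calcium, dye-loaded; compounds added and read 180 s, then EC80 dopamine added and calcium flux tracked kinetically another 180 s.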
D1 PAM: potentiators of human D1 dopamine receptor. P21728. HEK293 TREx D1 cells, calcium flux, dopamine EC20 potentiation. potentiation, % at 10 µM. 360,000 tested, 0.036% active; in the data active = potentiation above about 30%
D1 ag: activates the human D1 dopamine receptor. HEK293 T-REx D1 cells, calcium flux, agonist mode. activation, % at 2 µM. 360,000 tested, 1% active. AID 504660; in the data active = activation above about 30%
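Tetracycline-induced HEK293 TREx D1 cells, force-coupled to calcium signalling, were dye-loaded with a no-wash calcium kit. Compound was pin-added after a 10 s baseline. Fluorescence was read kinetically at 1 cycle/s for 180 s, with calcium rises flagged as agonism.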
D3 ag: D3 dopamine receptor (human) agonism; P35462; 410,000 tested, 0.58% active; D3R DiscoveRx beta-arrestin cells, luminescence, 90 min; max activation, %; in the data active = max activation above about 30%
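Agonist mode: compounds and dopamine controls were applied to plated cells for 90 min at 37 degrees C after an overnight attachment at 1500 cells/well. Luminescent read-out followed 30 - 60 minutes at room temperature with DiscoveRx detection reagent.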
Large screens that a line does not name were inactive. A selection: hits, their analogues and other compounds. The true share with any hit is near 6.1%.

O=C(CCc1c[nH]c2ccccc12)N=Nc1c(O)[nH]c2ccccc12	D1 antagonist -44
COc1cc2c(cc1OC)[C@@H]1CC(=O)[C@@H](CC(C)C)CN1CC2	none (no result: D3 antag, D1 antagonist, D1 PAM, D1 ag)
COc1ccc(-c2nc(CN3CCN(Cc4cccc(Cl)c4)CC3)c(C)o2)cc1	D3 antag -60
FC(F)(F)c1nnc(-c2ccccc2)nc1Sc1ccc(Cl)cc1	D3 antag -93
COC(=O)c1sc(S(=O)(=O)N2CCCCC2C)c(C(=O)OC)c1C (stereo unspecified)	D1 antagonist -59
O=[N+]([O-])c1ccc(N2CCN(c3ccccc3O)CC2)cc1	none
COC(=O)c1c(C)[nH]c(C(=O)C(C)OC(=O)C2CC(=O)N(c3ccc(C)cc3)C2)c1C (stereo unspecified)	none (no result: D1 PAM)
O=C(CCCN1CCC(O)(c2ccc(Br)cc2)CC1)c1ccc(F)cc1	D3 antag -122, D1 antagonist -87, D1 ag 70
O=C(CC(=O)c1ccccc1)Nc1cc(C(F)(F)F)ccc1Cl	none
CCOC(=O)C(=O)/C(C#N)=C/Nc1ccccc1	D3 antag -57.2
COC(=O)c1ccc(NC(=O)CO/N=C2\CCCc3nonc32)cc1	none
OCCNCc1ccc(-c2ccccc2)cc1	none
COc1cc(NC(=O)CN(C)S(=O)(=O)c2ccc3[nH]c4c(c3c2)CCCC4)cc(OC)c1OC	none (no result: D3 antag)
CCOC(=O)c1ccc(N2CCCCC2)c(NS(=O)(=O)c2cccc(C(F)(F)F)c2)c1	D1 antagonist -47.5
O=c1ccc2cc(S(=O)(=O)N3CCCC3)ccc2[nH]1	none (no result: D3 antag)
Cc1ccc2c(C)c(C(=O)Nc3c(C)n(C)n(-c4ccccc4)c3=O)oc2c1C	D1 antagonist -37
O=C(CN1CCc2ccccc2C1)N1CCN(S(=O)(=O)c2ccccc2)CC1	D3 antag inconclusive, D1 antagonist -35.5
CCCNC(=O)c1cc(C2CCCCN2S(C)(=O)=O)on1 (stereo unspecified)	D3 antag -90.8 (no result: D1 antagonist, D1 PAM, D1 ag)
O=C(CSc1nc2cc(Cl)ccc2s1)NC1CCCc2ccccc21 (stereo unspecified)	D3 ag 33
Cc1cc(C)c2c(CC(=O)N(Cc3ccccc3)C3CCS(=O)(=O)C3)coc2c1 (stereo unspecified)	none (no result: D3 antag)
O=C(CN1CCC(n2nnc3cc(F)ccc32)CC1)NNC(=O)c1ccccc1	D3 antag inconclusive
CC(C)COc1ccc(C(=O)CCN2CCCCC2)cc1	none
Cc1ccccc1-c1nn2c(=O)cc(CN3CCN(C(=O)/C=C/c4ccccc4)CC3)nc2s1	D1 antagonist -32 (no result: D3 antag)
CN=c1scc(-c2cccs2)n1/N=C/c1ccc(O)c(O)c1O	D1 antagonist -89, D3 ag 170
O=C(Nc1cccc(F)c1)c1cc(S(=O)(=O)N2CCOCC2)cs1	D1 antagonist -84.4
CN1CCN(S(=O)(=O)c2ccc(N(C)Cc3ccc(OC(F)F)cc3)c([N+](=O)[O-])c2)CC1	D1 antagonist -39
Cc1ccc2c(c1)C(=O)C(=O)N2c1ccc(Cl)cc1	D3 antag -55 (no result: D1 antagonist, D1 PAM, D1 ag)
COc1ccc(C2CC(c3ccc(Cl)cc3)Nc3nc(NC(=O)c4ccco4)nn32)cc1 (stereo unspecified)	none
COc1ccc(F)cc1S(=O)(=O)NCC(c1ccco1)S(=O)(=O)c1cccs1 (stereo unspecified)	none (no result: D3 antag, D1 antagonist)
C[C@@H](NC(=O)c1nc[nH]c1C(=O)NC1CCN(C(=O)OC(C)(C)C)CC1)c1ccccc1	D3 antag inconclusive, D1 antagonist -67
Cc1c(NC(=O)Nc2ccc3c(c2)OCO3)cccc1[N+](=O)[O-]	D1 antagonist -44.4
O=C(COC(=O)c1ccccc1)Nc1cccc(S(=O)(=O)NC2=NCCCCC2)c1	none
CC(=O)c1cccc(NC(=O)C(C)OC(=O)Cc2n[nH]c(=O)c3ccccc23)c1 (stereo unspecified)	D1 antagonist -33.8
Fc1ccc(-[n+]2nc(Nc3ccccc3)sc2-c2c(Cl)cccc2Cl)cc1	D1 ag 49
CN(C)C(CNC(=O)Cc1cccc(C(F)(F)F)c1)c1ccco1 (stereo unspecified)	D1 antagonist -48
Cc1cccc(NC(=O)N2CCC3(CC2)Oc2ccccc2C(=O)N3Cc2ccccc2F)c1C	none (no result: D3 antag)
Cc1ccc(C(=O)Nc2cc(-c3nc4ncccc4o3)ccc2C)c(C)c1	none (no result: D3 antag)
Cc1oc2ncn(CC(C)C)c(=O)c2c1C(=O)NCc1cccc(Cl)c1	none (no result: D3 antag)
Cc1ccccc1C(=O)NCc1nnc(SCC(=O)N2c3ccccc3Sc3ccccc32)n1C	D3 antag -63.8
